Experimental data as given in PubChem BioAssay (NCI).
Values joined by “and” are separate entries in the source; they are usually repeats but may differ in a detail not shown here. Equal values may be shown once. Compounds without any hit were thinned out: in the full panel of roughly 83,000, 20% have a hit.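 Cell lines were cultured in 96-well plates, exposed to a single compound concentration, and assessed for percent growth 48 hours later.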 Active and inactive are the calls of the source. Rule for the calls: active = growth percent below 10; inactive = the rest.

The compounds below were run on TK-10 renal (assay: NCI-60 one-dose screen, 48 h (100 = growth as untreated, 0 = no growth, -100 = all killed)). Settings: 10 µM unless noted.

Row | Compound | growth
1 | NNC1=N/C(=C\c2ccco2)C(Cl)=N1 | 67% [100 µM] (inactive) and 2.87% [100 µM] (active)
2 | Cc1ccc(NC(=S)C#N)c(C)c1 | 93.1% [100 µM] (inactive) and 43.3% [100 µM] (inactive)
3 | COC(=O)C(=O)C(C(=O)C(=O)Nc1ccccc1C(=O)OC)c1nc2ccc(C(=O)c3ccccc3)cc2[nH]c1=O (stereo not drawn) | 82.4% [100 µM] (inactive) and 16.6% [100 µM] (inactive)
4 | Cc1cc2c3c(nc4ccccc42)C(=O)c2cccnc2-c3n1 | -10.8% [100 µM] (active) and -100% [100 µM] (active)
5 | Cc1c2c(c(O)c3c(O)cccc13)C(=O)C1(O)C(O)=C(C(=O)NCNc3ccc(C(N)=O)cn3)C(=O)C(N(C)C)C1C2 (stereo not drawn) | -70% [100 µM] (active) and -74.7% [100 µM] (active)
6 | CCCCOC(=O)C1CC[C@H]2[C@@H]3CCc4cc(OC(=O)c5cccc6c(=O)c7ccccc7[nH]c56)ccc4[C@H]3CC[C@]12C (stereo partly drawn) | -100% [50 µM] (active)
7 | N#Cc1c(SCc2ccccc2)nc(-c2ccccc2)[nH]c1=S | 9.89% [100 µM] (active) and 3.82% [100 µM] (active)
8 | O=C(O)c1cnccc1-c1cc(=O)[nH]n1-c1ccccc1 | 53.2% [100 µM] (inactive) and -7.14% [100 µM] (active)
9 | CCOc1cc2c(cc1O)C(=O)C[C@@H]1[C@@H]2CC[C@]2(C)[C@@H](O)CC[C@@H]12 | 38.8% [100 µM] (inactive) and -2.4% [100 µM] (active)
10 | CC(=O)c1cc2c(s1)C(=O)c1scc(C(C)=O)c1C2=O | -9.55% [100 µM] (active) and -86% [100 µM] (active)
11 | Cc1ccc(/C=N/Nc2ccc3ccccc3n2)s1 | 50.5% [100 µM] (inactive) and 7.78% [100 µM] (active)
12 | N#Cc1sc2nc(/C=C3/C=CC=CC3=O)c(O)n2c1N | 78.8% [100 µM] (inactive) and 47.7% [100 µM] (inactive)
13 | CC(=O)OC(C)c1cc2c(s1)C(=O)c1ccsc1C2=O (stereo not drawn) | -61.4% [100 µM] (active) and -100% [100 µM] (active)
14 | C/C(Cl)=N/OC(=O)Nc1ccc(S(N)(=O)=O)c(C)c1 | -100% [100 µM] (active)
15 | O=c1[nH]c(=O)n(C2CC(O)C(CO)O2)cc1Br (stereo not drawn) | 67.2% [100 µM] (inactive) and 21% [100 µM] (inactive)
16 | C#CCn1c2c(c3ccccc3c1=O)C(=O)c1ccccc1-2 | 17.2% [100 µM] (inactive) and -69.9% [100 µM] (active)
17 | CC12NC(=C(C#N)C#N)C(C#N)=C3NC(N)=C(C#N)C(=C31)Oc1ccccc12 (stereo not drawn) | 22.5% [100 µM] (inactive) and -82.1% [100 µM] (active)
18 | CCOC(=O)C1(C#N)C(=O)c2cc[n+](CC[n+]3ccc4c(c3)C(=O)C(C#N)(C(=O)OCC)C4=O)cc2C1=O (stereo not drawn) | 141% [100 µM] (inactive) and 101% [100 µM] (inactive)
19 | CC1(C)CCCC(C)(C2CCC3(C)C2C(O)CC2C4(C)CCC(O)C(C)(C)C4C(O)CC23C)O1 (stereo not drawn) | 4.11% [100 µM] (active) and -96.5% [100 µM] (active)

Row | Compound | growth
20 | N#C/C(=C\c1ccccc1)C(=O)Nc1nnc(-c2ccccc2)o1 | 88.2% [100 µM] (inactive) and 4.58% [100 µM] (active)
21 | O=C1NC(=S)NC1C(Cc1ccccc1)c1ccco1 (stereo not drawn) | 80.1% [100 µM] (inactive) and 73% [100 µM] (inactive)
22 | CC(C)C1OC23CCCCC2C(C#N)(C#N)C1(C#N)C(=N)O3 (stereo not drawn) | 39.7% [100 µM] (inactive)
23 | O=c1c(-c2ccc3c(c2)OCO3)coc2c3c(ccc12)OCO3 | -27.5% [100 µM] (active) and -100% [100 µM] (active)
24 | C=C1C(=O)OC2/C=C(/C)C3(O)OC(C)(CC(OC(=O)C(C)C)C12)CC3OC(C)=O (stereo not drawn) | -95.3% [100 µM] (active)
25 | Oc1ccccc1-c1n[nH]c(-c2ccccc2O)n1 | 46.3% [100 µM] (inactive) and 4.42% [100 µM] (active)
26 | CC12CCC3c4cc(Br)c(O)c(Br)c4CCC3C1CCC2O (stereo not drawn) | 12.2% [100 µM] (inactive) and -95.7% [100 µM] (active)
27 | COc1c2c(c(OC)c3c1c(=O)c1ccccc1n3C)OCO2 | 54.2% [100 µM] (inactive)
28 | N#CC1C(=O)N(c2ccccc2)NC12OC(=O)c1ccncc12 (stereo not drawn) | 88.7% [20 µM] (inactive) and 4.38% [20 µM] (active)
29 | N#CC12COC3(CCCCC3C1(C#N)C#N)OC2=N (stereo not drawn) | 41.4% [100 µM] (inactive)
30 | Cc1cc(N2CCCC2)c([N+](=O)[O-])cc1[N+](=O)[O-] | 89.8% [100 µM] (inactive) and 75.9% [100 µM] (inactive)
31 | Nc1cc2c3c(cccc3c1)C(=O)N(c1ccc(OCCN3CCCC3)cc1)C2=O | 33.8% [100 µM] (inactive) and -100% [100 µM] (active)
32 | Cc1ccc(/C=N/Nc2cc(C)c3ccccc3n2)s1 | -63.7% [100 µM] (active) and -75.8% [100 µM] (active)
33 | NC1=NN(c2ccccc2)C2(c3ccncc3C(=O)O)C1C(N)=NN2c1ccccc1 (stereo not drawn) | 106% [100 µM] (inactive) and 9.31% [100 µM] (active)
34 | COc1cc2c(cc1O)Cc1c-2[n+](C)cc2cc(OC)c(OC)cc12 | 89.2% [100 µM] (inactive) and 4.86% [100 µM] (active)
35 | COc1cc2c(cc1-c1coc3cc(OCC=C(C)C)ccc3c1=O)OCO2 | 5.74% [100 µM] (active) and 19.4% [100 µM] (inactive)
36 | Cc1ccnc2[nH]c(-c3ccc(F)cc3)cc(=O)c12 | 66.3% [100 µM] (inactive) and 16.9% [100 µM] (inactive)
37 | COc1ccc2c3c(c(=O)n(C)c2c1OC)C=CC(C)(C)O3 | 8.86% [100 µM] (active) and 15% [100 µM] (inactive)
38 | CC1(C)CC2(C)OC(=N)C1(C#N)C2(C#N)C#N (stereo not drawn) | -89.5% [100 µM] (active) and -77.9% [100 µM] (active)
